# Results taken from PubChem BioAssay (NCATS).
# Inconclusive results are not listed. Where a call stands in place of a potency, no number is given. Active and inactive are the calls of the source. Unless noted, calls come from the whole dose curve; as a rule, active = well fitted curve in the direction sought with a large enough effect; inconclusive = small, poorly fitted or top-dose-only effect, or another doubt; inactive = no such curve, though single readings can be large; an effect the other way counts as inactive or inconclusive.
# Legend:
# [1] = qHTS for Inhibitors of the Functional Ribonucleoprotein Complex (vRNP) of Lassa (LASV) Arenavirus: LASV Primary Screen - GLuc reporter signal (AID 1347082; calls by dose curve; tested in HEK293 reporter line; note: nearly all actives have a fitted effect of over 60% in size); conditions: LASV minigenome vRNP, Gaussia luciferase reporter; series mostly up to 57.5 µM
# [2] = qHTS for Inhibitors of the Functional Ribonucleoprotein Complex (vRNP) of Lassa (LASV) Arenavirus: Viability assay - alamar blue signal for LASV Primary Screen (AID 1347083; calls by dose curve; tested in HEK293 reporter line; note: nearly all actives have a fitted effect of over 80% in size); conditions: cell viability, alamar blue fluorescence (LASV minigenome counter-screen); series mostly up to 57.5 µM
# [3] = NS1 protein of Zika virus - qHTS assay to identify small molecule inhibitors in human HEK 293 cells (AID 1347053); conditions: HEK293 ZIKV MR766 infection, NS1 TR-FRET, 24 h; series mostly up to 46.1 µM; note: nearly all actives have a fitted effect of over 55% in size
# In short: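 In this cell-based screen, HEK 293 cultures received compound for one hour before Zika MR766 at MOI = 0.5. NS1 was quantified 24 hours later by TR-FRET, normalized to virus-free wells and infected wells.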
# [4] = qHTS for Inhibitors of the Functional Ribonucleoprotein Complex (vRNP) of Lymphocytic Choriomeningitis Arenaviruses (LCMV): Viability assay - alamar blue signal for LCMV Primary Screen (AID 1347085; calls by dose curve; tested in HEK293 reporter line; note: nearly all actives have a fitted effect of over 80% in size); conditions: alamar blue viability counter-screen, LCMV vRNP screen cells; series mostly up to 57.5 µM
# [5] = biological target: Nucleoprotein (Lymphocytic choriomeningitis virus (strain Armstrong)) (UniProt P09992); test: qHTS for Inhibitors of the Functional Ribonucleoprotein Complex (vRNP) of Lymphocytic Choriomeningitis Arenaviruses (LCMV): LCMV Primary Screen - GLuc reporter signal (AID 1347086; calls by dose curve; note: nearly all actives have a fitted effect of over 70% in size); conditions: LCMV minigenome vRNP cell assay, Gaussia luciferase reporter; series mostly up to 57.5 µM
# [6] = qHTS of pediatric cancer cell lines to identify multiple opportunities for drug repurposing: Primary screen for TC32 cells (AID 1347089); conditions: TC32 Ewing sarcoma viability, CellTiter-Glo luminescence, 48 h; series mostly up to 45.8 µM; note: nearly all actives have a fitted effect of over 60% in size
# In short: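 Luminescent CellTiter-Glo read-out of metabolically active TC32 cells after 48 h compound exposure. Primary: MIPE 11-point, 0.78 nM–46 µM; NPC 8-point, 0.59 nM–46 µM. Confirmatory: 11-point dilutions.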
# [7] = qHTS of pediatric cancer cell lines to identify multiple opportunities for drug repurposing: Primary screen for DAOY cells (AID 1347090); conditions: DAOY medulloblastoma viability, CellTiter-Glo luminescence, 48 h; series mostly up to 46 µM; note: nearly all actives have a fitted effect of over 55% in size
# In short: (§1)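 Viability measured as metabolically active cells via CellTiter-Glo luminescence following 48 hours of compound exposure, 11-point dilutions in confirmatory testing. 500-1,000 cells/well plated 5 hours before dosing; controls were DMSO and 2.3 µM bortezomib.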
# [8] = qHTS of pediatric cancer cell lines to identify multiple opportunities for drug repurposing: Primary screen for SJ-GBM2 cells (AID 1347091); conditions: SJ-GBM2 viability, CellTiter-Glo luminescence, 48 h; series mostly up to 46 µM
# In short: as §1
# [9] = qHTS of pediatric cancer cell lines to identify multiple opportunities for drug repurposing: Primary screen for A673 cells (AID 1347092); conditions: A673 Ewing sarcoma viability, CellTiter-Glo ATP luminescence, 48 h; series mostly up to 46 µM; note: nearly all actives have a fitted effect of over 45% in size
# In short: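 A673 cells (500-1,000 cells/well in growth media) were pre-incubated 5 h at 37 degrees C, then exposed to compounds for 48 h. Viability was read as CellTiter-Glo luminescence; concentration-response curves came directly from the primary screen.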
# Potency is the fitted concentration of half-maximal effect.
# Sequence of Nucleoprotein (Lymphocytic choriomeningitis virus (strain Armstrong)) (P09992 whole entry, looked up): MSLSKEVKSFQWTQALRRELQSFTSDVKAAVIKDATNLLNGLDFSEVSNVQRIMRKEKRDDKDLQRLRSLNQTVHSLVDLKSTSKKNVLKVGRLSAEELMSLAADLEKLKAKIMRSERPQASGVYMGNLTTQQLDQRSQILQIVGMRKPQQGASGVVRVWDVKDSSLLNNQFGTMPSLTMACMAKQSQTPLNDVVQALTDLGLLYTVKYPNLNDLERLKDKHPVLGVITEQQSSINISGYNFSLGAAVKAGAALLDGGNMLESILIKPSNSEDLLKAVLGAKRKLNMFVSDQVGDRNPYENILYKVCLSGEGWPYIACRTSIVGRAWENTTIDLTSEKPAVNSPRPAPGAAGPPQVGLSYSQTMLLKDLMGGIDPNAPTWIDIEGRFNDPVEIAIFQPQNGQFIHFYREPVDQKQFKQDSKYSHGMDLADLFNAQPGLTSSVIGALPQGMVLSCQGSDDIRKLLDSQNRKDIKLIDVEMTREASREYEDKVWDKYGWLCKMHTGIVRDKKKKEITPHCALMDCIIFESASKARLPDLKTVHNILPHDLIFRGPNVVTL
smiles,measurement,setting,value
CC1=C[C@@H]2[C@@H]([C@@H](O)C[C@@]3(C)[C@H]2C[C@@H](C)[C@]3(O)C(=O)CO)[C@@]2(C)Cc3cnn(-c4ccccc4)c3C=C12,Potency,[1],inactive
CCOc1ccc(Nc2nc(-c3c(C)nc4ccccn34)cs2)cc1,Potency,[1],inactive
same,Potency,[2],0.0049 µM (active)
Cc1ccc(NC(=O)c2cccc(C(C)(C)C#N)c2)cc1Nc1ccc2ncn(C)c(=O)c2c1,Potency,[1],inactive
same,Potency,[2],17.2 µM (active)
C[C@@H]1CN(CC(=O)Nc2ccc3c(c2)Cc2cccc(-c4cc(=O)cc(N5CCOCC5)o4)c2S3)C[C@H](C)O1,Potency,[1],inactive
CN(C)CCCN=c1c2ccccc2n(C)c2[nH]c(=O)n(C)c(=O)c12,Potency,[1],inactive
same,Potency,[2],19.3 µM (active)
Cc1cc([C@@H](C)Nc2ccccc2C(=O)O)c2nc(N3CCOCC3)cc(=O)n2c1,Potency,[1],39.5 µM (active)
same,Potency,[2],5.59 µM (active)
CCC(=O)O[C@@H]1C=C2CCC3C(CCC4(C)C3CC[C@@H]4OC(=O)CC)C2CC1 (some centres not stated),Potency,[3],inactive
same,Potency,[1],inactive
same,Potency,[2],inactive
same,Potency,[4],inactive
same,Potency,[5],inactive
same,Potency,[6],inactive
same,Potency,[7],inactive
same,Potency,[8],inactive
same,Potency,[9],inactive
CC1=C(C(=O)O)N2C(=O)[C@@H](N)[C@H]2SC1,Potency,[3],inactive
same,Potency,[1],inactive
same,Potency,[2],inactive
same,Potency,[4],inactive
same,Potency,[5],inactive
same,Potency,[6],inactive
same,Potency,[7],inactive
same,Potency,[8],inactive
same,Potency,[9],inactive
Cc1ccc(NC(=O)c2ccc(CN3CCN(C)CC3)cc2)cc1Nc1nc(-c2cccnc2)cs1,Potency,[1],inactive
CCCCCC[C@H]1C(=O)O[C@H](C)[C@H](NC(=O)c2cccc(NC=O)c2O)C(=O)O[C@@H](C)[C@@H]1OC(=O)CC(C)C,Potency,[3],2.96 µM (active)
same,Potency,[1],1.09 µM (active)
same,Potency,[2],4.32 µM (active)
same,Potency,[4],4.85 µM (active)
same,Potency,[5],1.22 µM (active)
same,Potency,[7],0.0372 µM (active)
same,Potency,[8],0.187 µM (active)
same,Potency,[9],0.296 µM (active)
CC(C)C(=O)Nc1ncc(-c2cc(C(F)F)nn2-c2c(Cl)cccc2Cl)s1,Potency,[1],inactive
COc1cc2c(cc1O)CC[C@@H]1[C@@H]2CC[C@]2(C)[C@@H](O)CC[C@@H]12,Potency,[1],inactive
c1cc(-c2cnn3cc(-c4ccc(OCCN5CCCCC5)cc4)cnc23)ccn1,Potency,[1],34.3 µM (active)
same,Potency,[2],17.2 µM (active)
O=S(=O)(c1ccc(Cl)cc1)c1ccc(Cl)cc1,Potency,[3],inactive
same,Potency,[1],inactive
same,Potency,[2],inactive
same,Potency,[4],inactive
same,Potency,[5],inactive
same,Potency,[6],inactive
same,Potency,[7],inactive
same,Potency,[9],inactive
O=[N+]([O-])c1c2ccccc2cc2ccccc12,Potency,[3],inactive
same,Potency,[1],inactive
same,Potency,[2],inactive
same,Potency,[4],inactive
same,Potency,[5],inactive
same,Potency,[6],inactive
same,Potency,[8],inactive
Cc1cnc(-c2cnc(NCCNc3ccc(C#N)cn3)nc2-c2ccc(Cl)cc2Cl)[nH]1,Potency,[1],inactive
same,Potency,[2],inactive
CCN(CC)CCCCNc1ncc2cc(-c3cc(OC)cc(OC)c3)c(NC(=O)NC(C)(C)C)nc2n1,Potency,[1],inactive
same,Potency,[2],19.3 µM (active)
C#C[C@]1(O)C=C[C@@H]2[C@@H]3CCC4=CC(=O)CC[C@@H]4[C@H]3CC[C@@]21CC,Potency,[3],inactive
same,Potency,[1],inactive
same,Potency,[2],inactive
same,Potency,[4],inactive
same,Potency,[5],inactive
same,Potency,[6],inactive
same,Potency,[7],inactive
same,Potency,[8],inactive
same,Potency,[9],inactive
Fc1cc(Br)ccc1CBr,Potency,[3],inactive
same,Potency,[1],inactive
same,Potency,[2],inactive
same,Potency,[4],inactive
same,Potency,[5],inactive
same,Potency,[6],inactive
same,Potency,[7],inactive
same,Potency,[8],inactive
same,Potency,[9],inactive
CC1(C)CC/C(=C/c2ccc(Cl)cc2)C1(O)Cn1cncn1 (configuration not stated),Potency,[3],inactive
same,Potency,[1],inactive
same,Potency,[2],inactive
same,Potency,[6],inactive
same,Potency,[7],inactive
same,Potency,[9],inactive
CN(C)CC=CC(=O)Nc1cc2c(Nc3ccc(F)c(Cl)c3)ncnc2cc1O[C@H]1CCOC1,Potency,[1],13.7 µM (active)
same,Potency,[2],24.3 µM (active)
Cc1c(N)nc([C@H](CC(N)=O)NC[C@@H](N)C(N)=O)nc1C(=O)N[C@H](C(=O)N[C@@H](C)[C@H](O)[C@@H](C)C(=O)N[C@@H](C(=O)NCCc1nc(-c2nc(C(=O)NCCC[S+](C)C)cs2)cs1)[C@@H](C)O)C(O[C@H]1O[C@H](CO)[C@H](O)[C@@H](O)[C@@H]1O[C@H]1O[C@H](CO)[C@@H](O)[C@H](OC(N)=O)[C@H]1O)c1cnc[nH]1 (some centres not stated),Potency,[3],2.96 µM (active)
same,Potency,[1],inactive
same,Potency,[2],7.69 µM (active)
same,Potency,[5],inactive
same,Potency,[6],4.15 µM (active)
same,Potency,[8],1.48 µM (active)
CC(C)c1ccc2c(c1)c(SC(C)(C)C)c(CC(C)(C)C(=O)O)n2Cc1ccc(Cl)cc1,Potency,[1],12.2 µM (active)
same,Potency,[2],12.2 µM (active)
Nc1cccc2c(N)cccc12,Potency,[1],inactive
CCNC(=O)C[C@@H]1N=C(c2ccc(Cl)cc2)c2cc(OC)ccc2-n2c(C)nnc21,Potency,[3],inactive
same,Potency,[2],3.06 µM (active)
same,Potency,[4],1.22 µM (active)
same,Potency,[5],1.22 µM (active)
same,Potency,[7],5.9 µM (active)
same,Potency,[8],5.9 µM (active)
same,Potency,[9],0.59 µM (active)
COc1ccc(-c2ccc3c(N4CCOCC4)nc(N4C[C@@H](C)O[C@@H](C)C4)nc3n2)cc1CO,Potency,[1],0.344 µM (active)
same,Potency,[2],0.243 µM (active)
same,Potency,[4],1.09 µM (active)
COC(=O)c1c(Cl)c(Cl)c(C(=O)OC)c(Cl)c1Cl,Potency,[1],inactive
same,Potency,[2],inactive
Cc1cccc(-c2[nH]c(C(C)(C)C)nc2-c2ccc3nccnc3c2)n1,Potency,[1],9.68 µM (active)
COc1ccc(C(=O)c2c(C)n(CCN3CCOCC3)c3cc(I)ccc23)cc1,Potency,[3],inactive
same,Potency,[4],inactive
same,Potency,[5],inactive
same,Potency,[6],inactive
same,Potency,[7],18.7 µM (active)
same,Potency,[8],18.7 µM (active)
same,Potency,[9],14.8 µM (active)
CC(=O)N(C)C1(c2ccccc2)CCN(CCC[C@]2(c3ccc(Cl)c(Cl)c3)CCCN(C(=O)c3ccccc3)C2)CC1,Potency,[1],inactive
same,Potency,[2],inactive
CC(C)(C)c1ccc(O)c(O)c1,Potency,[1],inactive
CC(=O)c1c(C)c2cnc(Nc3ccc(N4CCNCC4)cn3)nc2n(C2CCCC2)c1=O,Potency,[1],inactive
same,Potency,[2],30.6 µM (active)
CCCCn1c(=O)n(Cc2ccccc2F)c(=O)c2[nH]c(Cc3ccc(NC(C)=O)cc3)nc21,Potency,[1],inactive
C=CCC1=C(C)C(OC(=O)C2C(C=C(C)C)C2(C)C)CC1=O (configuration not stated),Potency,[3],inactive
same,Potency,[2],inactive
same,Potency,[6],inactive
same,Potency,[8],30.6 µM (active)
same,Potency,[9],48.6 µM (active)
CO[C@H]1CCC(O[C@H]2C[C@H]([C@]3(C)CC[C@]4(C[C@H](O)[C@@H](C)[C@@H]([C@@H](C)C=C(C)C(=O)[C@H](C)C[C@H](C)C(=O)O)O4)O3)O[C@]3(O[C@@H]([C@H]4O[C@@](O)(CO)[C@H](C)C[C@H]4C)C[C@H]3C)[C@H]2C)O[C@H]1C (some centres not stated),Potency,[3],0.743 µM (active)
same,Potency,[1],inactive
same,Potency,[4],inactive
same,Potency,[5],inactive
same,Potency,[6],18.6 µM (active)
same,Potency,[7],4.69 µM (active)
same,Potency,[8],2.09 µM (active)
same,Potency,[9],1.48 µM (active)
O=C(Nc1cccnc1)N1CCC(Cc2cccc(Oc3ccc(C(F)(F)F)cn3)c2)CC1,Potency,[1],21.7 µM (active)
same,Potency,[2],15.3 µM (active)
COc1ccc(C(c2ccc(OC)cc2)C(Cl)(Cl)Cl)cc1,Potency,[3],inactive
same,Potency,[4],inactive
same,Potency,[5],inactive
same,Potency,[6],inactive
same,Potency,[8],21.5 µM (active)
same,Potency,[9],38.2 µM (active)
CC(C)Oc1cccc(NC(=O)c2ccccc2C(F)(F)F)c1,Potency,[3],inactive
same,Potency,[1],inactive
same,Potency,[2],inactive
same,Potency,[4],inactive
same,Potency,[6],inactive
same,Potency,[7],inactive
same,Potency,[9],inactive
Nc1ccc([N+](=O)[O-])cc1,Potency,[3],inactive
same,Potency,[6],inactive
same,Potency,[7],inactive
same,Potency,[9],inactive
[Cl][In]([Cl])[Cl],Potency,[1],inactive
O=C1NS(=O)(=O)c2ccccc21,Potency,[1],inactive
same,Potency,[2],inactive
same,Potency,[4],inactive
same,Potency,[5],inactive
O=C(Nc1cc(Cl)cc2c1[nH]c1cnccc12)c1cccnc1,Potency,[1],24.3 µM (active)
same,Potency,[2],21.7 µM (active)
same,Potency,[4],24.3 µM (active)
COc1cc(OC2CCN(C)CC2)ccc1Nc1ncc2c(n1)n(C1CCCC1)c(=O)n2C,Potency,[1],inactive
same,Potency,[2],24.3 µM (active)
same,Potency,[4],17.2 µM (active)
CCN(CC)CCOc1ccc(Nc2ncc3cc(-c4c(Cl)cccc4Cl)c(=O)n(C)c3n2)cc1,Potency,[1],1.93 µM (active)
same,Potency,[2],0.0306 µM (active)
same,Potency,[4],0.172 µM (active)
